Active and inactive are the calls of the source. How the source made its calls: active means hit-call score of the fitted dose curve at least 0.9, where 1 is the maximum; inactive means score below 0.9.
Columns and labels:
[1] = ATG_CRE_CIS: Attagene CIS-FACTORIAL HepG2 Assay for human cAMP Responsive Element (CRE) binding protein 3 (AID 2282926); conditions: HepG2 CRE cis-reporter, Attagene multiplexed mRNA; actives raise or lower the signal
Method in brief: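 Liver-derived HepG2, transfected with a CRE-containing reporter panel, exposed 24 h; transcript levels sized and quantified by capillary electrophoresis of labelled amplicons; signal changes either way referenced to vehicle.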

[2] = molecular target: CCAAT/enhancer-binding protein beta (Homo sapiens) (UniProt P17676); experiment: ATG_C_EBP_CIS: Attagene CIS-FACTORIAL HepG2 Assay for human CCAAT/Enhancer Binding Protein (C/EBP) beta (AID 2282927); conditions: HepG2 Attagene cis-factorial transcription factor reporter; actives raise or lower the signal
Method in brief: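 Transiently transfected HepG2 (MRTU library, endogenous TF-driven promoters); 24 h dosing; total RNA → oligo(dT) RT → PCR → 6-FAM primer extension → HpaI digest → CE; fit bidirectionally vs DMSO.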

[3] = ATG_AP_1_CIS: Attagene CIS-FACTORIAL HepG2 Assay for human Activator Protein 1 (AP-1) (AID 2282931); conditions: HepG2 Attagene cis-factorial AP-1 reporter mRNA; actives raise or lower the signal
Method in brief: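 Fluorescence of labelled PCR fragments separated by capillary electrophoresis gives reporter mRNA levels. HepG2 with transfected cis-regulated reporter units, 24 h exposure; DMSO serves as baseline for bidirectional curve fits.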

[4] = ATG_AP_2_CIS: Attagene CIS-FACTORIAL HepG2 Assay for human Activator Protein 2 (AP-2) (AID 2282932); conditions: HepG2 AP-2 cis-reporter, Attagene transcription factor profiling; actives raise or lower the signal
Method in brief: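 Read-out: fluorescent reporter mRNA via RT-PCR and capillary electrophoresis, 24 h post-dose in transiently transfected HepG2. Endogenous factors drive cis-promoter reporters; gain or loss of signal fitted bidirectionally against DMSO.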

[5] = ATG_BRE_CIS: Attagene CIS-FACTORIAL HepG2 Assay for human Bone Morphogenetic Protein (BMP) Response Element (BRE) (AID 2282933); conditions: HepG2 BMP response element reporter, Attagene transcription factor profiling; actives raise or lower the signal
Method in brief: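 Fluorescence-labelled reporter cDNA fragments, separated by capillary electrophoresis, gave the signal for this component of a 52-readout multiplex. HepG2 cells were transfected, exposed to chemicals for 24 h, and compared with DMSO using bidirectional fitting.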

[6] = ATG_E_Box_CIS: Attagene CIS-FACTORIAL HepG2 Assay for human Enhancer Box (E-box) (AID 2282936); conditions: HepG2 E-box cis-reporter transcription, actives raise or lower the signal
Method in brief: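 Transiently transfected HepG2, endogenous TF-driven reporters, 24 h dosing. Readout: RT-PCR plus capillary electrophoresis of fluorescent reporter fragments. Gain or loss of signal fitted bidirectionally against DMSO baseline.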

[7] = ATG_M_61_CIS: Attagene CIS-FACTORIAL HepG2 Assay for M61 Transcription Factor (Internal Marker) (AID 2282937); conditions: HepG2 Attagene CIS-FACTORIAL M61 internal marker reporter; actives raise or lower the signal
Method in brief: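 This endpoint serves as an internal background control within a multiplexed HepG2 cis-reporter panel. Cells are exposed for 24 h; reporter mRNA is amplified, fluorescently labelled and sized by capillary electrophoresis, with DMSO as negative control.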

[8] = ATG_EGR_CIS: Attagene CIS-FACTORIAL HepG2 Assay for human Early Growth Response 1 (EGR1) (AID 2282938); conditions: HepG2 Attagene CIS-FACTORIAL EGR reporter mRNA; actives raise or lower the signal
Method in brief: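 HepG2, transient MRTU transfection (cis promoters), 24 h compound. RNA → RT (oligo-dT) → PCR → 6-FAM labelling → HpaI cut → CE fluorescence. Bidirectional fit, DMSO baseline.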

[9] = ATG_Ets_CIS: Attagene CIS-FACTORIAL HepG2 Assay for human Erythroblast Transformation Specific (ETS) (AID 2282941); conditions: HepG2 ETS cis-reporter transcription, actives raise or lower the signal
Method in brief: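 RT-PCR/capillary electrophoresis fluorescence read-out of reporter mRNA; HepG2 transient multi-reporter transfection; 24 h compound exposure; gain or loss of signal fitted bidirectionally relative to DMSO.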

[10] = ATG_FoxO_CIS: Attagene CIS-FACTORIAL HepG2 Assay for human Forkhead box O (FoxO) (AID 2282943); conditions: HepG2 Attagene cis-reporter, FoxO element, mRNA; actives raise or lower the signal
Method in brief: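 Read-out: fluorescence of 6-FAM-labelled reporter cDNA fragments resolved by capillary electrophoresis. Transiently transfected HepG2 cells were dosed for 24 h; activity fitted in both directions relative to DMSO controls.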

[11] = ATG_GATA_CIS: Attagene CIS-FACTORIAL HepG2 Assay for human GATA Binding Protein (AID 2282944); conditions: HepG2 GATA cis-element reporter, Attagene multiplex mRNA; actives raise or lower the signal
Method in brief: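 Cells: HepG2, transiently transfected with cis-regulated reporter transcription units. Exposure: 24 h. Detection: RT-PCR plus capillary electrophoresis of FAM-labeled fragments. Analysis: bidirectional, DMSO as baseline.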

[12] = ATG_M_32_CIS: Attagene CIS-FACTORIAL HepG2 Assay for M32 Transcription Factor (Internal Marker) (AID 2282949); conditions: HepG2 Attagene cis-factorial M32 reporter, mRNA; actives raise or lower the signal;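 further: background control marker of the multiplexed CIS panel rather than a real target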
Method in brief: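 Transient MRTU transfection of HepG2; 24 h compound treatment; TriZol RNA, oligo(dT) RT, reporter PCR, 6-FAM primer extension, HpaI cut, CE. Gain/loss of signal vs DMSO.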

[13] = ATG_M_06_CIS: Attagene CIS-FACTORIAL HepG2 Assay for M06 Transcription Factor (Internal Marker) (AID 2282950); conditions: HepG2 Attagene CIS-FACTORIAL M06 internal marker reporter; actives raise or lower the signal
Method in brief: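 Measured 24 h post-dosing in transiently transfected HepG2 cells, this internal-marker endpoint reports reporter mRNA via RT-PCR with fluorescent primer extension and capillary electrophoresis. DMSO served as negative control and baseline for bidirectional fitting.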

[14] = ATG_MRE_CIS: Attagene CIS-FACTORIAL HepG2 Assay for human Metal Responsive Element (MRE) (AID 2282954); conditions: HepG2 MRE cis-reporter transcription, Attagene multiplex; actives raise or lower the signal
Method in brief: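 RT-PCR/capillary electrophoresis readout of reporter mRNA, 24 h post-dosing, in HepG2 cells transfected with multiplexed cis-regulated reporter constructs. Gain or loss of signal fitted bidirectionally against DMSO baseline.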

[15] = molecular target: Paired box protein Pax-6 (Homo sapiens) (UniProt P26367); experiment: ATG_Pax6_CIS: Attagene CIS-FACTORIAL HepG2 Assay for human Paired Box 6 (PAX6) (AID 2282956); conditions: HepG2 CIS-FACTORIAL PAX6 reporter transcription, RNA readout; actives raise or lower the signal
Method in brief: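 Readout: reporter transcript fluorescence after RT-PCR and capillary electrophoresis. Cells: HepG2, transiently transfected with cis-regulated MRTUs. Exposure 24 h. Gain or loss of signal fitted bidirectionally relative to DMSO.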

[16] = ATG_PXRE_CIS: Attagene CIS-FACTORIAL HepG2 Assay for human Pregnane X Receptor Element (PXRE) (AID 2282957); conditions: HepG2 Attagene CIS-FACTORIAL PXRE reporter, mRNA; actives raise or lower the signal
Method in brief: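 Bidirectional activity, baselined to DMSO, derived from reporter mRNA fluorescence (RT-PCR plus capillary electrophoresis) in HepG2 cells bearing cis-promoter reporter units, 24 h exposure.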

[17] = molecular target: Transcription factor Sp1 (Homo sapiens) (UniProt P08047); experiment: ATG_Sp1_CIS: Attagene CIS-FACTORIAL HepG2 Assay for human Specificity Protein 1 (Sp1) (AID 2282961); conditions: HepG2 Sp1 cis-reporter transcription, actives raise or lower the signal
Method in brief: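 Measures mRNA induction of an Sp1-linked reporter in HepG2 cells 24 h post-dosing. Multiplexed reporters read by RT-PCR and capillary electrophoresis; DMSO serves as negative control and baseline.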

[18] = ATG_SREBP_CIS: Attagene CIS-FACTORIAL HepG2 Assay for human Sterol Regulatory Element Binding (SREBP) (AID 2282962); conditions: HepG2 Attagene cis-factorial SREBP reporter, mRNA; actives raise or lower the signal
Method in brief: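 Readout: fluorescent reporter-transcript peaks resolved by capillary electrophoresis after RT-PCR. Cells were human HepG2 carrying transfected cis-promoter reporter constructs, dosed for 24 h. Gain or loss of signal was fitted against DMSO controls.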

[19] = molecular target: Signal transducer and activator of transcription 3 (Homo sapiens) (UniProt P40763); experiment: ATG_STAT3_CIS: Attagene CIS-FACTORIAL HepG2 Assay for human Signal Transducer and Activator of Transcription 3 (STAT3) (AID 2282963); conditions: HepG2, Attagene cis-factorial STAT3 reporter transcription; actives raise or lower the signal
Method in brief: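 Readout: fluorescent reporter mRNA fragments resolved by capillary electrophoresis. Setup: HepG2 transfected with MRTUs reporting endogenous transcription-factor activity, dosed 24 h. Gain or loss of signal fitted bidirectionally against DMSO control.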

[20] = ATG_TAL_CIS: Attagene CIS-FACTORIAL HepG2 Assay for human TAL Basal Promoter (AID 2282966); conditions: HepG2 Attagene cis-factorial TAL promoter reporter; actives raise or lower the signal;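 further: background control endpoint measuring basal TAL promoter reporter mRNA not a specific factor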
Method in brief: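 Human hepatoma HepG2 cells, transfected with promoter-regulated reporter units, were treated 24 h. Reporter transcript levels, measured through RT-PCR and capillary electrophoresis, were fitted for gain or loss relative to DMSO.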

Measured: AC50

Signal transducer and activator of transcription 3 (Homo sapiens), sequence (P40763 whole entry, looked up, the tested form may be a part): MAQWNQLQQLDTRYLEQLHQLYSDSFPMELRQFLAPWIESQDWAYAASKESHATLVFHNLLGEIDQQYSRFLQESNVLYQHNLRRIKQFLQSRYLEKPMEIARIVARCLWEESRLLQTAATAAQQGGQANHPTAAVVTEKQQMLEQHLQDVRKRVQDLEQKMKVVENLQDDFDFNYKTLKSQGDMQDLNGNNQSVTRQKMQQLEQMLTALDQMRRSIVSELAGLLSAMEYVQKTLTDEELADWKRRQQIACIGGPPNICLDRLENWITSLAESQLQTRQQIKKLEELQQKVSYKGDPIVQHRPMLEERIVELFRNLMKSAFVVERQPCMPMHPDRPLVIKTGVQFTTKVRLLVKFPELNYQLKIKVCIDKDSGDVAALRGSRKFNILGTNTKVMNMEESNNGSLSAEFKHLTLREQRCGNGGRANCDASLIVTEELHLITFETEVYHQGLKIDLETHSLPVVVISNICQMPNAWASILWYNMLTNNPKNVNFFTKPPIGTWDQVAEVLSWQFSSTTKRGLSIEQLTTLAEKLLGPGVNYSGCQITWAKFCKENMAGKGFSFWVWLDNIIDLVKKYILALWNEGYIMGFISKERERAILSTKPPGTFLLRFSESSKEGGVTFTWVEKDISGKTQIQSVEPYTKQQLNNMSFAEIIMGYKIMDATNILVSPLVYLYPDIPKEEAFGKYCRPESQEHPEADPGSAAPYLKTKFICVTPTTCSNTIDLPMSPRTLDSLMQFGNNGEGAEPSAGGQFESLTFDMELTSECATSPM
Paired box protein Pax-6 (Homo sapiens), sequence (P26367 whole entry, looked up): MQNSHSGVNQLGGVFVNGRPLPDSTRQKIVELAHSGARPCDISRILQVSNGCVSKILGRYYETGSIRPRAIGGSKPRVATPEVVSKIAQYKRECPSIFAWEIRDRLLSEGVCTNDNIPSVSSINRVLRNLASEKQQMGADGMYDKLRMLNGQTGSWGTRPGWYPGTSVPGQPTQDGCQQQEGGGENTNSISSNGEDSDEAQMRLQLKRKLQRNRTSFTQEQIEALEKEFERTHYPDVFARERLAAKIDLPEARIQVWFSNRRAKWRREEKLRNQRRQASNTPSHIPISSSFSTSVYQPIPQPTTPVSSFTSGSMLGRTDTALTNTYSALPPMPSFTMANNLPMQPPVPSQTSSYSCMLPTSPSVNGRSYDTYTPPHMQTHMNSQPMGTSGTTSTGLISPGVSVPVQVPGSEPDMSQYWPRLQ
Transcription factor Sp1 (Homo sapiens), sequence (P08047 whole entry, looked up): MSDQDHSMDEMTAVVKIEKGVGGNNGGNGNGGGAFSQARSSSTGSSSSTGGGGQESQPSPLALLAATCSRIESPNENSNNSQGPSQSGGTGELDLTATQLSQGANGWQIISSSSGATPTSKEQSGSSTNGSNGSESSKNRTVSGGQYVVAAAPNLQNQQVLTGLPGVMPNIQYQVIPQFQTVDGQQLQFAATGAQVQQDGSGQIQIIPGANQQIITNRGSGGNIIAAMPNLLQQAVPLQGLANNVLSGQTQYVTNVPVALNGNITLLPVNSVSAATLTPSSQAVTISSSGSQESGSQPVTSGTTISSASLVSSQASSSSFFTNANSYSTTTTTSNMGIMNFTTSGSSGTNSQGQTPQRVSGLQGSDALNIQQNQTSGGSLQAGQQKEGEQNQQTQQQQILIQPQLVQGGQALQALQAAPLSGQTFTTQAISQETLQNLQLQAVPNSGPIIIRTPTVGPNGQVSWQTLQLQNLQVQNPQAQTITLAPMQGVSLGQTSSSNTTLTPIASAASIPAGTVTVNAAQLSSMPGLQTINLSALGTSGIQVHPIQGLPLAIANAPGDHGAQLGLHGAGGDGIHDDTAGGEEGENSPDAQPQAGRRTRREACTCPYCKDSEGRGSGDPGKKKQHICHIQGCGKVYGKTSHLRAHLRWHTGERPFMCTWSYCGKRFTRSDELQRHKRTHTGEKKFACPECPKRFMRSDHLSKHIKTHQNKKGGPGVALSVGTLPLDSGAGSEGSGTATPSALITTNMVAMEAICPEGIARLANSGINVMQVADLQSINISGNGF
CCAAT/enhancer-binding protein beta (Homo sapiens), sequence (P17676 whole entry, looked up): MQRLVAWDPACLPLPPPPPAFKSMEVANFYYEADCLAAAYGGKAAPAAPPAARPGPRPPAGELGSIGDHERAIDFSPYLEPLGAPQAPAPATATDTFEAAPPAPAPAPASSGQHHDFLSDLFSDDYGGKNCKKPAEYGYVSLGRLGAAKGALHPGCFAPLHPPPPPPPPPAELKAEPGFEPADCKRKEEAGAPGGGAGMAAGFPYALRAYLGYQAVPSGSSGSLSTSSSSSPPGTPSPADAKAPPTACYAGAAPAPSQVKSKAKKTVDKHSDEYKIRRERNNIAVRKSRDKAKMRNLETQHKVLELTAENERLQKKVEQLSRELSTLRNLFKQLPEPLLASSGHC

N#CCN(CC#N)CCN(CC#N)CC#N
inactive: all assays above

c1ccc(CNc2ncnc3nc[nH]c23)cc1
inactive: all assays above

CC/C=C\CC1=C(C)CCC1=O
active: [16] 6.38 µM
inactive: all other assays above

CC(=O)OC(C)(C)Cc1ccccc1
inactive: all assays above

CC(C)(Oc1ccc(Cl)cc1)C(=O)O
inactive: all assays above

CC(C)CC(=O)CC(C)C
inactive: all assays above

Cc1cc(-n2nc3ccc(Cl)cc3n2)c(O)c(C(C)(C)C)c1
active: [16] 2.86 µM
inactive: all other assays above

From PubChem BioAssay (EPA / NIEHS)
